Hits are enriched below; roughly 19% of the tested compounds scored in any of these assays.
DT40 TDP1 no CPT = qHTS for Inhibitors of human tyrosyl-DNA phosphodiesterase 1 (TDP1): qHTS in cells in absence of CPT; DT40 Tdp1-/- hTDP1 cells, no CPT, ATP luminescence, 48 h; Potency, µM (series often up to 46.2 µM), inactives show at the highest dose activity change, negative = growth inhibition, actives largely listed as inhibitors; 420,000 tested, 15% active; also: potency is read from the fitted curve at half-maximal effect; % is scaled to controls: 0 for no effect and ±100 for the full control effect; nearly all actives have a fitted effect of over 55% in size
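Growth of hTDP1-complemented DT40 Tdp1-knockout cells is measured by ATP luminescence after at least 48 hr compound exposure at 37 °C, with DMSO substituting for the 20 nM CPT used in the parallel screen.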
IL1B secr inh = blocks inflammasome-driven IL-1 beta release | THP-1 LPS/ATP IL-1B secretion, AlphaLISA, 16 h; active compounds read low | activity change, % at 57.5 µM | 360,000 tested, 4.7% active; in the data active = activity change below about -50%; inconclusive = mostly about -30% to -49%; also: % is scaled to controls: 0 for no effect and ±100 for the full control effect
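Secreted IL-1B measured by AlphaLISA bead assay after 16 h compound exposure of THP-1 cells; compounds (final up to 57.5 uM) added 1 h before LPS (250 ng/mL) and ATP (1.25 mM) stimulation; lower signal means less secretion.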
S-ASM inh = blocks human secretory acid sphingomyelinase; P17405; placental ASM, HMU-PC fluorogenic substrate, 60 min; Potency, µM (series often up to 57.5 µM), inactives show top-dose activity change, negative = inhibition, actives largely listed as inhibitors; 340,000 tested, 0.006% active; also: potency is read from the fitted curve at half-maximal effect
Target sequence (P17405 47-631 limits assumed): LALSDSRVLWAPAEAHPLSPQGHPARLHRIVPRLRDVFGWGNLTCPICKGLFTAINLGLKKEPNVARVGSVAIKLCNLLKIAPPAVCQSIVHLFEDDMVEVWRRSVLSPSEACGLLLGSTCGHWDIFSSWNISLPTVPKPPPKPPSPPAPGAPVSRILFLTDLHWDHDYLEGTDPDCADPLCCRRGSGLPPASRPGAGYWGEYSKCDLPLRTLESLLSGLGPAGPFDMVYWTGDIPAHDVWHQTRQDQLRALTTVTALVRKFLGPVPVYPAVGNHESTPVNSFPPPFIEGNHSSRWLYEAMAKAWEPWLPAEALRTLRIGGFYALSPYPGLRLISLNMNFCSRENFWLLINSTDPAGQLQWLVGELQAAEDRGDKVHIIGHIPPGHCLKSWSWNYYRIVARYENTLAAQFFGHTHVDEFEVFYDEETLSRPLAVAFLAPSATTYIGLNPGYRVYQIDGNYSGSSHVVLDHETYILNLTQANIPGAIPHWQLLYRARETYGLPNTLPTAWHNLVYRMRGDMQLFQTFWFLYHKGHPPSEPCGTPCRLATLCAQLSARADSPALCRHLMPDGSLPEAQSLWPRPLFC
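Human placenta-derived ASM preincubated with compound 10 min at room temperature, then reacted with 9 uM (final) fluorogenic HMU-PC substrate for 60 min at 37 C. Stop solution raises pH to 10; fluorescence read at Ex 386/Em 447 nm.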
HepG2 tox = counter-screen for TGF-b inhibitors: cytotoxicity in HepG2 cells; HepG2 CAGA-GFP viability, ATP luminescence, 18 h; Potency, µM (doses to about 46.1 µM), for the others: top-dose activity change, negative = cytotoxicity, actives largely listed as cytotoxic; 410,000 tested, 0.76% active; AID 588856; also: potency is read from the fitted curve at half-maximal effect
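CellTiter-Glo luminescence gave cytotoxicity after 18 hours at 37 degrees C. The cells were HepG2 CAGA-GFP in 1% FBS DMEM, stimulated with 500 pg/mL TGF-beta after compound addition. %Activity was normalised to no-cell wells (complete cell-killing) and DMSO (no toxicity), and curves were fitted and classified.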
TGFb inhibitor = TGF-b pathway inhibition. HepG2 CAGA-GFP TGF-b/SMAD3 reporter, GFP fluorescence, 18 h; TGF-beta stimulated, 500 pg/mL final. Potency, µM (series often up to 46.1 µM), for inactives: top-dose activity, negative = inhibition, hits mostly inhibitors. 410,000 tested, 1.2% active. AID 588855; also: potency is read from the fitted curve at half-maximal effect; % is scaled to controls: 0 for no effect and ±100 for the full control effect; nearly all actives have a fitted effect of over 65% in size
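Inhibition was scored as loss of TGF-beta-induced (500 pg/mL final, 18 hours, 37 degrees C) GFP in HEPG2 cells carrying a CAGA-GFP reporter, in DMEM with 1% FBS. Well GFP was summed per cell; Activity was normalised to unstimulated and stimulated DMSO wells, then concentration-response fitting.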
DT40 TDP1 CPT = growth inhibition of DT40 Tdp1-/-;hTDP1 cells with camptothecin (screen for TDP1 inhibitors); chicken DT40 Tdp1-/-;hTDP1 cells + 20 nM CPT, ATP luminescence, 48 h; Potency, µM (top dose mostly 46.2 µM), for inactives: top-dose activity change, negative = growth inhibition, hits mostly inhibitors; 420,000 tested, 12% active; also: potency is read from the fitted curve at half-maximal effect; % is scaled to controls: 0 for no effect and ±100 for the full control effect; nearly all actives have a fitted effect of over 55% in size
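Chicken DT40 Tdp1-/- cells stably complemented with human TDP1 were seeded at 400 cells/well in medium containing 20 nM camptothecin, exposed to pin-transferred compounds, and grown at 37 °C for at least 48 hr. Viability was read as ATP luminescence.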
* marks the source's active call; other numbers are inactive results; i = inactive; ? = inconclusive; nt = no result given; [ ] = another dose, or the depositor's remark. Unless noted, calls follow the shape of the dose curve; as a rule, active = well fitted curve in the direction sought with a large enough effect; inconclusive = small, poorly fitted or top-dose-only effect, or another doubt; inactive = no such curve, though single readings can be large; an effect the other way counts as inactive or inconclusive.

SMILES	DT40 TDP1 no CPT	IL1B secr inh	S-ASM inh	HepG2 tox	TGFb inhibitor	DT40 TDP1 CPT
Cc1cccc(N(C(=O)CCC(=O)Nc2cc(C)on2)C(C(=O)NC2CCCC2)c2ccc(C)o2)c1 (stereo not drawn)	-18%	-1	-1%	3%	-18%	?
CN(C(=S)NC(=O)c1ccc(Cl)cc1)C1CCCCC1	?	20	-1%	-25%	-22%	?
Cc1ccc2occ(CC(=O)N(Cc3ccc(N(C)C)cc3)C3CCS(=O)(=O)C3)c2c1 (stereo not drawn)	?	nt	nt	-19%	-12%	?
Cc1ccc(CNC(C)(C)CO)cc1	?	16	10%	0%	2%	-3%
COc1ccc(CN2CCC3(CCC(CNC(=O)c4ccco4)O3)CC2)c(OC)c1C (stereo not drawn)	-28%	nt	nt	nt	nt	-4%[9.04 µM]
O=C(CNC(=O)c1ccc(Br)o1)Nc1cccc(S(=O)(=O)N2CCCC2)c1	-19%	62	3%	6%	0%	-6%
COc1cccc(C(=O)NC2CCNCC2)c1	17%	-15	-1%	-29%	2%	-6%
Cc1ccc(-n2c(=O)c3sc4ccccc4c3n(C)c2=O)cc1F	0%	nt	nt	-2%	-5%	-19%
Cc1sc2nc(CSCC(=O)N(CCC#N)c3ccccc3)[nH]c(=O)c2c1C	?	29	12%	1%	-3%	18µM*
CCOc1cccc(-c2cnc3cccnn23)c1	10µM*	-12	nt	-12%	-14%	?
COc1ccc(C)cc1-n1c(SCC(=O)Nc2cc(C)on2)nc2sc(C)c(C)c2c1=O	8.2µM*	-10	-6%	2%	1%	12µM*
COc1ccc(N(C)C(=O)c2ccc3nc(-c4ccccc4)c(-c4ccccc4)nc3c2)cc1	18µM*	0	-5%	5%	-25%	?
CN(C)CCCN(C(=O)c1ccc([N+](=O)[O-])o1)c1nc2cc3c(cc2s1)OCO3	?	-1	-10%	-56%	?	18µM*
CC1CCCCN1CCNC(=O)c1ccc(Cn2c(SCc3ccccc3)nc3cccnc32)cc1 (stereo not drawn)	?	nt	nt	-64%	?	?
COc1ccc(-c2nc3ccccc3n2Cc2ccc(Cl)cc2)cc1	21µM*	nt	nt	-117%	16µM*	21µM*
Cc1nn(C)cc1/C=C/C(=O)c1cccs1	-17%	-19	60%	-17%	1%	32%
COc1ccc(C(Cl)=C(c2ccc(OC)cc2)c2ccc(OC)cc2)cc1	?	-8	-20%	-42%	18%	?
COc1ccccc1N(C(=O)c1snc(C(N)=O)c1N)C(C(=O)NCCC(C)C)c1ccco1 (stereo not drawn)	-29%	-19	i	-21%	-1%	?
O=C(NCCO)c1cn(C2CCN(Cc3c(F)cccc3Cl)CC2)nn1	5%	nt	nt	nt	nt	3%
Cc1ccccc1C(=O)Nc1ccc2c(c1)nc(CCNC(=O)c1ccco1)n2C	-8%	-6	-1%	7%	-6%	-22%
CN(C)C(=O)CCC(=O)N1CCCC(C(=O)c2ccc(C(F)(F)F)cc2)C1 (stereo not drawn)	26µM*	0	3%	-6%	0%	?
O=c1[nH]c2ccc(NCc3ccc(-c4ccc(F)cc4)o3)cc2[nH]1	-13%	nt	nt	7%	4%	-23%
Cc1ccc(-n2c(SCC(=O)N3CCCCC3)nc(O)c(Cc3ccccc3)c2=O)cc1	12µM*	12	-1%	-10%	4%	?
COc1ccc(/C=N/NC(=S)Nc2ccccc2)cc1COc1ccc(Br)cc1	?	39	-6%	-34%	-17%	15µM*
CCc1cccc(C)c1NS(=O)(=O)Cc1ccccc1	?	8	4%	-1%	-8%	?
CC(C)C(c1nnnn1C(C)(C)C)N1CCC(Cc2ccccc2)CC1 (stereo not drawn)	?	-76*	4%	2%	-32%	?
O=[N+]([O-])c1ccc(Sc2cccc[n+]2[O-])c2nonc12	0.021µM*	-98*	2%	-115%	1.3µM*	0.0058µM*
